Compound activity (PubChem)
ERa SRC1 pot = enhancers of ERα–SRC-1 coactivator binding, primary screen, biochemical, TR-FRET, ERα LBD, low estradiol; TR-FRET ERalpha-LBD/SRC-Cy5 coactivator binding, 2 h; 100 = basal binding, no effect; coactivator binding (% of control), % at 25.6 µM; hit rate 1.3% among 86,000; AID 639, 2007; in the data active = activity above about 200%;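 note: binding measured in presence of low estradiol as agonist stimulus; 0% = peptide alone without receptor and 100% = receptor with peptide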
CD11b adhes inh = inhibitors of CD11b/CD18 adhesion to fibrinogen, primary screen, K562 cells, luminescence; ATPlite luminescence; Mn2+ added to activate the integrin; Integrin beta-2 (Homo sapiens) + Integrin alpha-M (Homo sapiens), P05107+P11215; inhibition, % at 10 µM; hit rate 0.54% among 93,000; AID 1497, 2009;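 active = primary inhibition of 50% or more at 10 µM, then 40% or more on retest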
ERa coact inh = ERα–SRC-1 coactivator interaction inhibitors, primary screen, biochemical, TR-FRET, ERα LBD, estradiol-bound. Estrogen receptor (Homo sapiens), P03372. TR-FRET ER-alpha LBD / SRC-1 peptide. inhibition, % at 25.6 µM. hit rate 1.7% among 86,000; in the data active = inhibition above about 50%;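 note: 0% = receptor plus peptide control and 100% = peptide only without receptor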
ERb SRC1 inh = inhibitors of ERβ-SRC1 coactivator interaction, primary screen, biochemical, TR-FRET, ERβ LBD, SRC-1 peptide. inhibition, % at 25.6 µM. hit rate 1.3% among 86,000. TR-FRET ER-beta LBD / SRC1-Cy5 peptide binding; receptor agonist-loaded with 1 µM estradiol;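 active = compounds whose percent inhibition of the receptor-coactivator binding signal exceeds about 50% in the single-dose screen, limit read from the data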;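 note: 0% = receptor plus peptide wells without compound and 100% = peptide-only wells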
Target sequence (Q92731 whole entry, looked up, the tested form may be a part): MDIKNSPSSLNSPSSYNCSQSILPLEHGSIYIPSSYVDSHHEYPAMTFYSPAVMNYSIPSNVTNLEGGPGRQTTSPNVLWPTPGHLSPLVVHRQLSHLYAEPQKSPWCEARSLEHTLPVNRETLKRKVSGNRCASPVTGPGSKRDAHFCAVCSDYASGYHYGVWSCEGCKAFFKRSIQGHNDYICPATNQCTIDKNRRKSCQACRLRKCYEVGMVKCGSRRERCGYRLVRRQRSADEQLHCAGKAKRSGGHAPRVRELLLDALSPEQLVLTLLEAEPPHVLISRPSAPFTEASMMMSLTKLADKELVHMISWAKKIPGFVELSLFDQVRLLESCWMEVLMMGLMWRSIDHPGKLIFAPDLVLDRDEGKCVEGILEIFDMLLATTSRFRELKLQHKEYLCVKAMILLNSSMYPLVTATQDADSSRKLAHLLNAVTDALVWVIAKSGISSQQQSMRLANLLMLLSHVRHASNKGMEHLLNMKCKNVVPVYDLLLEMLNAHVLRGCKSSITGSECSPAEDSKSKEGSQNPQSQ
CD11b adhes enh = enhancers of CD11b/CD18 adhesion to fibrinogen, primary screen, K562 cells, luminescence. activation, % at 10 µM. ATPlite luminescence. hit rate 0.07% among 93,000;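 active = 10 µM primary screen giving 50% or more activity, confirmed by 40% or more on retest at that dose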
Starred values were filed as active, the others as inactive; · = no result shown; [ ] = another dose, or the depositor's remark. Most compounds without a hit are left out; they make up all but 3.1% or so of the library.

SMILES	ERa SRC1 pot	CD11b adhes inh	ERa coact inh	ERb SRC1 inh	CD11b adhes enh
COc1ccc(N(C)S(=O)(=O)c2cccc3cccnc23)c(OC)c1	114	-2	3	-4	54*
O=C(COC(=O)c1cccnc1Cl)c1cccc(Cl)c1	113	6	-5	-7	-6
COc1cccc(NC(=O)c2cccnc2)c1	109	-15	-6	-4	-3
COc1cccc(-c2noc(-c3cccnc3)n2)c1	97	14	-4	-15	4
OC(CN1CCN(Cc2ccccc2)CC1)Cn1c2ccccc2c2ccccc21 (centres undefined)	·	15	·	·	1
CCOc1ccc(C(=O)NCCn2cc(SCC(=O)Nc3cc(C)on3)c3ccccc32)cc1	155	-6	12	0	2
COC(=O)c1ccc(CNC(=O)/C=C/c2cc([N+](=O)[O-])ccc2OC(F)F)cc1	·	4	·	·	-2
COc1nc(-c2ccc(Cl)cc2)ccc1-c1noc(-c2ccncc2)n1	369*[fluorescence artefact?]	·	65*[fluorescence artefact?]	41	·
COc1ccc(CSc2nnc(Cc3sc(-c4ccccc4)nc3-c3ccccc3)o2)cc1	438*[fluorescence artefact?]	-4	-41	-18	-1
CCOC(=O)CC(=O)CSc1nc(N)c(C#N)c(-c2ccc(Cl)cc2)c1C#N	220*[fluorescence artefact?]	5	15	19	-1
O=C(NCc1ccco1)c1cc2cc3ccc(Cl)cc3nc2o1	182	-40	67*	56*	58
Cc1ccc(Cn2c(SCC(=O)Nc3cccc(C)n3)nc3c2c(=O)n(C)c(=O)n3C)cc1	165	-6	4	8	6
Cc1ccc(S(=O)(=O)N2C(=S)SCC2(C)C)cc1	104	-13	-7	-3	-4
CCSc1nnc(NC(=O)C(Cc2ccccc2)n2cccc2)s1 (centres undefined)	249*[fluorescence artefact?]	8	-7	-8	-11
Cn1c(O)c(C(C#N)=C2N=c3ccccc3=N2)c2ccccc21	68	·	80*[fluorescence artefact?]	48	·
Cc1ccc(-n2[nH]c(C)c(/C=N/n3c(C)nc4ccccc4c3=O)c2=O)cc1	111	-9	-1	85*	-2
O=c1oc2c3c4c(cc2s1)CCCN4CCC3	27	-13	72*[fluorescence artefact?]	68*[fluorescence artefact?]	-2
Nc1nc(-c2ccccc2Br)cs1	93	·	-3	-4	·
N=c1c(C(=O)NCc2ccco2)cc2c(=O)n3ccccc3nc2n1Cc1ccccc1	72	-14	47	35	1
OCC1CCCN(c2nc(CN3CCCCC3)nc3scc(-c4ccccc4)c23)C1 (centres undefined)	·	4	·	·	2
CCOc1ccccc1N1CCN(C(=O)CCCc2nc3ccccc3s2)CC1	·	2	·	·	8
C1CNCCOCCNCCN1	104	·	4	-3	·
NC(=O)c1c(NC(=O)CN2C(=O)CCC2=O)sc2c1CCCCC2	·	-9	·	·	-3
Cc1ccc2[nH]c3c(NCc4ccco4)ncnc3c2c1	81	76*	16	26	-7
N#C/C(=C(/O)C(Cl)c1ccccc1)c1nc2ccccc2s1 (centres undefined)	·	8	·	·	-5
SMILES	ERa SRC1 pot	CD11b adhes inh	ERa coact inh	ERb SRC1 inh	CD11b adhes enh
CCOC(=S)SCC(=O)N1CCc2ccccc2C1C1C(=O)CCCC1=O (centres undefined)	·	-5	·	·	5
Cc1cc(NS(=O)(=O)c2ccc(NC(=O)Cc3cccs3)cc2)no1	107	-14	2	5	-8
CCNc1nc(CN2CCCCC2)nc2scc(-c3ccccc3)c12	·	78*	·	·	-4
CCc1ccc(Cn2nnc(C(=O)NCc3ccccc3OC)c2N)cc1	206*	2	9	6	7
Cn1cnnc1SCc1cccc(Br)c1	89	·	21	52*[fluorescence artefact?]	·
CCSc1nnc(NC(=O)COc2ccc3ccccc3c2)s1	259*[fluorescence artefact?]	·	21	11	·
O=C(NCc1cccnc1)c1ccc(CN2CCc3ccccc3C2)cc1	105	·	-5	-2	·
Cc1ccc2[nH]c(=O)c(-c3nc4ccccn4c3NCc3ccco3)cc2c1	115	-17	53*	22	-3
N=c1c(C(=O)NCc2ccccc2)cc2c(=O)n3ccccc3nc2n1Cc1ccco1	68	-4	71*[fluorescence artefact?]	47	3
Nc1ccc(-c2nc3c(Cl)cc(N)cc3[nH]2)cc1	96	1	6	21	1
COc1cccc(Cn2nnc(C(=O)Nc3cc(C)ccc3OC)c2N)c1	103	-21	6	-4	2
Cc1ccc(CNC(=O)c2cc3c(=O)n4ccccc4nc3n(Cc3ccco3)c2=N)cc1	53	-8	82*[fluorescence artefact?]	55*[fluorescence artefact?]	-1
CC1CCCC(NC(=O)COC(=O)CCC2CCCC2)C1C (centres undefined)	109	-4	0	-28	2
O=C1c2ccccc2C(=O)C1c1ccc2ccccc2n1	217*[fluorescence artefact?]	77	52*[fluorescence artefact?]	34	1
CCOC(=O)C1=C(N)n2c(s/c(=C\c3cccnc3)c2=O)=C(C(=O)OC)C1c1cccnc1 (centres undefined)	266*[fluorescence artefact?]	·	72*[fluorescence artefact?]	19	·
C=CCn1c(SCC(=O)c2c(N)n(CCC)c(=O)n(C)c2=O)nc2sc(CC)cc2c1=O	445*[fluorescence artefact?]	5	49	37	8
CCOC(=O)/C(N=Nc1sc(C(=O)OC)c(C)c1C(=O)OCC)=C(\O)CCl	·	4	·	·	28
CCOc1ccc2nc(SCC(=O)NC(=O)NCc3ccco3)sc2c1	97	-1	12	3	29
CCn1c(=O)c2cc(C(=O)NCc3cccs3)sc2c2ccccc21	190	·	18	11	·
COc1ccc(N=C2C(=O)N3c4c(cccc42)C(C)=CC3(C)C)cc1	·	20	·	·	6
O=C(Cn1cnc2sc(-c3ccccc3)cc2c1=O)NCc1ccccc1	216*	-5	59*[fluorescence artefact?]	63*[fluorescence artefact?]	-4
CCCCCn1c(SCC#N)nc2cc(C(=O)NCC3CCCO3)ccc2c1=O (centres undefined)	248*[fluorescence artefact?]	-5	56*[fluorescence artefact?]	47	6
Cc1ccc(S(=O)(=O)Nc2cccc(NC(=O)CN3CCCCC3)c2)cc1	·	5	·	·	5
CC1=CC(C)(C)N(S(=O)(=O)c2ccc(C)cc2)c2cc(C)ccc21	99	79*	2	1	-5
O=C(C1CC1)N1CCC(c2nc(-c3ccc(S(=O)(=O)NCC4CCCO4)cc3)no2)CC1 (centres undefined)	122	62*	3	-6	-3
Cn1c(=O)c2c(nc(Oc3ccc4c(c3)OCO4)n2Cc2ccc(Br)cc2)n(C)c1=O	103	·	2	52*	·
CCc1nc(SCC(=O)NCc2ccco2)c2c3c(sc2n1)CCCC3	179	-36	11	11	5
Cc1ccc2c(=O)cc(C(F)F)oc2c1	65	5	55*[fluorescence artefact?]	5	0
